In general, AC50 refers to the concentration at which the activity in the assay is half-maximal.

Molecules are shown by their SMILES. Where “and” joins values, the source holds several entries; their conditions need not be identical. Identical values can stand only once. About 5,100 (32%) of roughly 16,000 compounds were called active. Inconclusive results (about 25%) are left out. Calls come from the whole dose curve; as a rule, active = well fitted curve in the direction sought with a large enough effect; inconclusive = small, poorly fitted or top-dose-only effect, or effect the other way; inactive = no such curve, though single readings can be large or run the other way. The list shows a part of the results.

The source of these data is PubChem BioAssay AID1851 (National Center for Advancing Translational Sciences (NCATS), 2009).
% is set by controls: 0 for no effect and ±100 for the full control effect.

The assay deals with Cytochrome P450 3A4 (Homo sapiens) (UniProt P08684). The experiment in a line: Cytochrome panel assay with activity outcomes. The note with it: recombinant CYP, pro-luciferin dealkylation, luminescence, p450-cyp3a4; series mostly up to 57.1 µM; activity, negative = inhibition: at the top concentration.
Chain of Cytochrome P450 3A4 (Homo sapiens) (P08684 whole entry, looked up): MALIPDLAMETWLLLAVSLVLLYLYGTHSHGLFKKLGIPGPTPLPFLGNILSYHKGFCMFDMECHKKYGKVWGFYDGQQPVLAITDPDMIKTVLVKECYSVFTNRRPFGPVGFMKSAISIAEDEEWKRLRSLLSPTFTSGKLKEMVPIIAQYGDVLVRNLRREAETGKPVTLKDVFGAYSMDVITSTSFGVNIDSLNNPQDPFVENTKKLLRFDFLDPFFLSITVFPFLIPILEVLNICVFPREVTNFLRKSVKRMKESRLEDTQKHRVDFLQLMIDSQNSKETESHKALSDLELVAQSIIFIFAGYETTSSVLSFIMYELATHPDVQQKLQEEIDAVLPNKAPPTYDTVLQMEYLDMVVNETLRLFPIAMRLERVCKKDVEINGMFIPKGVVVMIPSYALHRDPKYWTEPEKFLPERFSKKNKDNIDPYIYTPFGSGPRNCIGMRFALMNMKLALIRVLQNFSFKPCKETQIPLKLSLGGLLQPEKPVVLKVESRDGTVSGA
For `CO[C@H]1COC(=O)CCC[C@H](C)[C@H](OC)COC(=O)C/C=C\[C@@H]1C`, the “activity, negative = inhibition” value was -29.6% [at 11.4 µM] (inactive).
For the compound `N[C@H](C(=O)O)c1ccc(C(=O)O)c(O)c1`, the “activity, negative = inhibition” value was -8.41% (inactive).
The same measure, in the same setting: the value for `COC(=O)N1CCC2(CCN(C(=O)Nc3ccc(OC)cc3)CC2)CC1` was 14.5% (inactive).
As for `Cc1ccc(/C=N\NC(=O)c2cc(OCC(F)(F)F)ccc2OCC(F)(F)F)cc1`, the “activity, negative = inhibition” value is -21.6% (inactive).
On the same count and under the same terms, the value for `O=C(O)CONC(=O)c1cc(OCC(F)(F)F)ccc1OCC(F)(F)F` was -2.97% (inactive); that for `Cc1ccc(NC(=O)c2nnn(-c3cc(C)cc(C)c3)c2N)cc1` was 5.32% [at 2.29 µM] (inactive).
For the compound `CCNc1ncc2nc(CCc3ccccc3)c(=O)n(-c3ccccc3)c2n1`, the AC50 is 5.01 µM (active).
Consider `O=C(CSc1nc2ccccc2c(=O)n1NC(=O)c1ccccc1)c1ccc(Cl)cc1`, for which the AC50 is 14.1 µM (active).
Still for that read-out and setting: for `CC1Cc2ccccc2N1C(=O)Cn1c(=O)cc(O)c2ccccc21` (stereo unspecified) the value was 25.1 µM (active); for `COC(=O)C/C=C\[C@@H](C)[C@@H](/C=N\O[C@@H](C)c1cc(-c2c(C)cc(C)cc2C)no1)NS(=O)(=O)c1ccc(C)cc1`, 3.16 µM (active).
In the case of `O=C1CCCCC(=O)c2ccccc2N1`, the “activity, negative = inhibition” value is -7.97% (inactive).
For `N#C/C(=C\c1cccs1)C(=O)NCC1CCCO1` (stereo unspecified), the “activity, negative = inhibition” value was -2.23% (inactive).
As for `COc1ccc(C2C(C#N)=C(N)Oc3n[nH]c(C)c32)cc1CN1CCN(c2ccc(F)cc2)CC1` (stereo unspecified), the AC50 is 8.91 µM (active).
Same read-out and setting: the value for `Cn1nc(C(F)(F)F)c(C(=O)Nc2ccc(F)cc2F)c1Sc1cccc(C(F)(F)F)c1` was 6.31 µM (active).
Regarding `CC(=O)Nc1ccc(NC(=O)CSc2nnc(-c3ccccc3)n2Cc2ccc3c(c2)OCO3)cc1`, the AC50 was 3.55 µM (active).
Regarding `O=S(=O)(Nc1ccc2oc(-c3ccccc3)nc2c1)c1ccccc1`, the activity, negative = inhibition was -16% [at 2.29 µM] (inactive).
Turning to `Cc1nc(N=Nc2cc(S(=O)(=O)O)ccc2S(=O)(=O)O)c(COP(=O)(O)O)c(C=O)c1O`, the “activity, negative = inhibition” value is -14.1% (inactive).
For `COC(=O)c1sc2ncccc2c1OCc1c(Cl)cccc1Cl`, the activity, negative = inhibition is -24.4% [at 11.4 µM] (inactive).
Still for that read-out and setting: the value for `Cc1ccc(-n2ncc3c2ncn2nc(-c4ccco4)nc32)c(C)c1` was 2.26% (inactive).
Consider `CCCc1cc2c(cc1NC(=O)c1ccc(Br)cc1)OCO2`, for which the AC50 is 1.12 µM (active).
For the compound `Cc1ccc(C(=O)O/N=C/c2c(Cl)n(C)c3ccccc23)cc1`, the “activity, negative = inhibition” value was -15.1% (inactive).
Regarding `CC(=O)Nc1ccc(S(=O)(=O)NC(CC(=O)NCCC2=CCCCC2)C(C)C)cc1` (stereo unspecified), the AC50 is 15.8 µM (active).
For `CC(=O)Nc1ccc2c(c1)/C(=C/c1ccc([N+](C)(C)C)cc1)c1ccccc1-2`, the activity, negative = inhibition was -11.9% [at 11.4 µM] (inactive).
On the same count and under the same terms, the value for `COc1ccc(-n2c(C)nn(C)c2=O)cc1` was -13.8% (inactive).
Still for that read-out and setting: the value for `CCOC(=O)c1nc(N)sc1C(=O)OCC` was -9.41% (inactive).
With `O=C1CSC2(CCN(CCCN3c4ccccc4Sc4ccc(Cl)cc43)CC2)N1`, the activity, negative = inhibition was -14.4% [at 11.4 µM] (inactive).
Still for that read-out and setting: for `CS(=O)(=O)c1ccccc1-c1nc(-c2cc(C(F)(F)F)cc(C(F)(F)F)c2)no1` the value was 4.25% [at 2.29 µM] (inactive).
Still for that read-out and setting: the value for `CC(C)(C)C(=O)NNC(=O)CCCOc1ccc(Cl)cc1Cl` was -26.2% (inactive).
On to `Nc1nc2c(ncn2[C@@H]2C=C[C@@H](CO)C2)c(=O)[nH]1`, for which the activity, negative = inhibition was -2.95% [at 11.4 µM] (inactive).
For `C[N+]1(C)CCc2cc3c(cc2[C@@H]1[C@@H]1C(=O)Oc2c1ccc1c2OCO1)OCO3`, the AC50 was 12.6 µM (active) and 15.8 µM (active).
In the case of `COc1ccc(S(=O)(=O)n2ccc(-c3cnc(-c4ccccc4)s3)n2)cc1`, the AC50 is 3.98 µM (active).
Turning to `COc1cccc(C2=NOC(C(=O)Nc3ccc(OC)c(OC)c3)C2)c1` (stereo unspecified), the AC50 was 6.31 µM (active).
Consider `Clc1ccccc1-c1ccc2ncnc(NC3CCNCC3)c2c1`, for which the “activity, negative = inhibition” value is -21.5% (inactive).
The same measure, in the same setting: the value for `O=c1nc2ccccc2c2n1C[C@H](CN1CCN(c3ccccc3)CC1)N2` was -8.5% (inactive); that for `O=C(c1cccc(F)c1)N1CCC2(CC1)CN(c1ccncc1)C2` was 22.2% (inactive).
Still for that read-out and setting: for `NC(=NCCC[C@H](N)C(=O)O)NO` the value was -2.65% (inactive); for `CCC(=O)NCCNC(=O)c1c(SC)nsc1SC`, -11.1% (inactive); for `CCN(CC)C(=O)N1CCN(C)CC1`, -0.999% [at 25.6 µM] (inactive).
For `CCCOc1cccc(-c2cc(-c3n[nH]c(=S)n3CC)c3ccccc3n2)c1`, the AC50 was 10 µM (active).
Still for that read-out and setting: for `CCOCCCN1CC(C(=O)NCCc2ccc(C)cc2)CC1=O` (stereo unspecified) the value was 15.8 µM (active).
Take `CC(=O)OC[C@@H]1O[C@@H](O/N=C2/C[C@@H](O)[C@@H](O)[C@@H]3[C@H]4C(=O)N(c5ccc(F)cc5F)C(=O)[C@@H]4CC[C@H]23)[C@H](OC(C)=O)[C@H](OC(C)=O)[C@@H]1OC(C)=O`: the activity, negative = inhibition is -23.8% [at 11.4 µM] (inactive).
Take `N#CCCn1c(=O)cnc2cnc(OCc3ccccc3)nc21`: the “activity, negative = inhibition” value is -26.2% (inactive).
Consider `COc1ccc(OC)c(C2CC(=O)C3=C(C2)NC(=O)CC3c2ccc(O)c(OC)c2)c1` (stereo unspecified), for which the AC50 was 8.91 µM (active).
On to `Cc1oc(-c2ccccc2)cc1C(=O)Nc1ccc(N(C)C)cc1`, for which the AC50 was 17.8 µM (active).
For `CCc1c2c(nc3cccc(C(C)C)c13)-c1cccc(=O)n1C2`, the AC50 is 15.8 µM (active).
Turning to `COc1ccc(C(=O)Oc2cc(/C=N/NS(=O)(=O)c3ccc(C)cc3)ccc2OC)cc1`, the activity, negative = inhibition is -26% [at 2.29 µM] (inactive).
On the same count and under the same terms, for `COc1ccc(C[C@@](C)(N)C(=O)O)cc1OC` the value was -53.3% [at 25.6 µM] (inactive).
For the compound `COc1cccc(C(C#N)N2N=C(C)CC2(C)C)c1O` (stereo unspecified), the “activity, negative = inhibition” value is -11.6% (inactive).
For `c1nc(NCCN2CCOCC2)c2cc(-c3ccc4c(c3)OCO4)ccc2n1`, the AC50 was 5.01 µM (active).
The same measure, in the same setting: the value for `O=C(CCc1ccc(O)cc1)c1c(O)cc(O)cc1O` was 10 µM (active).
Same read-out and setting: for `COC(=O)[C@@]1(Cc2ccc(F)cc2)[C@H]2c3cc(C(=O)N4CCCC4)n(CCc4c[nH]c5ccccc45)c3C[C@H]2CN1C(=O)c1ccccc1` the value was 1 µM (active).
On to `COc1ccc(NC(=O)c2ccc(C(=O)c3cc(OC)ccc3OC)cc2)cc1`, for which the “activity, negative = inhibition” value was -14.7% (inactive).
For `CC(C/C=N/NC(=O)COc1cc(Cl)ccc1Cl)c1ccccc1` (stereo unspecified), the AC50 was 14.1 µM (active).
Take `COc1c(/C=N/Nc2nc(N3CCCCC3)nc(N3CCCCC3)n2)cccc1[N+](=O)[O-]`: the AC50 is 3.98 µM (active).
Still for that read-out and setting: for `O=C(Cn1cnc2ccccc21)NC(c1ccccc1)c1ccccc1` the value was 7.94 µM (active).
As to `O=C(O)CC[C@@H](C(=O)O)N1C(=O)c2ccccc2C1=O`, the activity, negative = inhibition was -3.86% [at 11.4 µM] (inactive).
